{"source": "PubChem BioAssay AID1220", "about": "(Sanford-Burnham Center for Chemical Genomics, 2008)", "note": "Screen size: about 190,000 compounds; about 1,300 (0.68%) were called active. What follows is part of a selection rich in actives, with near analogues and random picks from the rest. Unmarked numbers belong to inactive results. Cut-off read from the data, not from the text of the source: active = inhibition above about 50%; inactive = the rest.", "data": [{"target": "Mannose-6-phosphate isomerase (Homo sapiens) (UniProt P34949)", "sequence (P34949 whole entry, looked up)": "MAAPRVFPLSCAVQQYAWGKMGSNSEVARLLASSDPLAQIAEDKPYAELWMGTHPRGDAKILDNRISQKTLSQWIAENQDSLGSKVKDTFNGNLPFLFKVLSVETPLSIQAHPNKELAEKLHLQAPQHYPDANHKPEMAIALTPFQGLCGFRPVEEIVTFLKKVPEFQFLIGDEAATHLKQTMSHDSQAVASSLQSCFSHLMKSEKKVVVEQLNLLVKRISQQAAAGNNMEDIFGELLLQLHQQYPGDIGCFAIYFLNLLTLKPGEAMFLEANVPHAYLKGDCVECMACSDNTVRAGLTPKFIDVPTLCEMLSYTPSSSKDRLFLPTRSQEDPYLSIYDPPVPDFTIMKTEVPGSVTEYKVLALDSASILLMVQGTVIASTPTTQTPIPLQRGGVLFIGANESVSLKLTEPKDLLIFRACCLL", "experiment": "MPI inhibition at elevated mannose 6-phosphate – biochemical, fluorescence intensity, high mannose 6-phosphate, primary screen (AID 1220)", "settings": "recombinant PMI enzyme, coupled fluorescence intensity; at 20 µM; active compounds read high", "values": [{"compound": "Cn1c(=O)cc(-c2ccccc2)c2ccccc21", "inhibition": "0.3%"}, {"compound": "Oc1ccc(C=Nc2cccc3ncccc23)c(O)c1", "inhibition": "38.7%"}, {"compound": "Cc1cc(=O)[nH]c(N/N=C/c2ccc([N+](=O)[O-])cc2)n1", "inhibition": "-4.6%"}, {"compound": "CCc1ccc(C2C(C#N)=C(N)N(N(C)C)C3=C2C(=O)CCC3)s1", "note": "(stereo not given)", "inhibition": "59.7% (active)"}, {"compound": "O=C(NCc1ccccn1)C(=O)NCC(c1ccco1)N1CCOCC1", "note": "(stereo not given)", "inhibition": "-8.8%"}, {"compound": "CCc1ccc(NC(=O)CO/N=C(\\C)c2cc3ccccc3o2)cc1", "inhibition": "45%"}, {"compound": "COC1=C(OC)C(=O)C(CCCCCCCCCCO)=C(C)C1=O", "inhibition": "78.2% (active)"}, {"compound": "COc1cccc2cc(-c3ccnc(N)n3)oc12", "inhibition": "18.3%"}, {"compound": "Cc1ccc2cc(S(=O)(=O)NCCCN3CCOCC3)ccc2c1", "inhibition": "4.1%"}, {"compound": "CCOC(=O)N1CCN(C(=O)C2CCN(Cc3nc(-c4ccccc4C)oc3C)CC2)CC1", "inhibition": "-4.9%"}, {"compound": "COc1ccc(CCn2c(N)c(C(=O)NCc3ccco3)c3nc4ccccc4nc32)cc1", "inhibition": "48.2%"}, {"compound": "C=CCn1c(N)c(C(=O)Nc2ccccc2)c2nc3ccccc3nc21", "inhibition": "13.4%"}, {"compound": "CC(=O)Nc1ccc(S(=O)(=O)N=S(C)(C)=O)cc1", "inhibition": "15.7%"}, {"compound": "O=C(COC(=O)COc1cccc(Br)c1)Nc1c(Cl)cccc1Cl", "inhibition": "4.6%"}, {"compound": "O=c1oc(-c2cccs2)nc2ccc(Br)cc12", "inhibition": "-3%"}, {"compound": "COc1cc2c(cc1OC)CN(C(=O)CSc1nnc(C)s1)CC2", "inhibition": "-13.4%"}, {"compound": "COc1cccc(CNc2ccc(S(N)(=O)=O)cc2)c1OC", "inhibition": "-2.8%"}, {"compound": "CCNC(=S)Nc1cc(OC)c(NC(=O)c2ccco2)cc1OC", "inhibition": "33.9%"}, {"compound": "C/C(CC(=O)Nc1ccc(Cl)c(C(F)(F)F)c1)=N\\NC(=O)c1cc2ccccc2cc1O", "inhibition": "-5.7%"}, {"compound": "Cc1nnc(N/N=C/c2ccc([N+](=O)[O-])cc2)n1N", "inhibition": "68.7% (active)"}, {"compound": "CCC(NC(=O)C1CCC1)c1ccc(C)cc1", "note": "(stereo not given)", "inhibition": "3.8%"}, {"compound": "COc1ccc(CNC(=O)CN(c2ccccc2)S(=O)(=O)c2ccccc2[N+](=O)[O-])cc1", "inhibition": "-11.2%"}, {"compound": "COc1ccc(CC(=O)OC(C)CN2CCOCC2)cc1", "note": "(stereo not given)", "inhibition": "-1.4%"}, {"compound": "N#CC1=C(N)C2=C(N3CCCCC3)CCCC2C1(C#N)C#N", "note": "(stereo not given)", "inhibition": "11.7%"}, {"compound": "CCOC(=O)C1=C(C)N(C)C(=O)NC1c1c(C)nn(-c2ccc(C)cc2)c1Cl", "note": "(stereo not given)", "inhibition": "-4%"}, {"compound": "Cc1ccc2c(Cl)cc(Cl)c(OCC(=O)N3CCCC3)c2n1", "inhibition": "54.6% (active)"}, {"compound": "CCCn1c(C)cc(C(=O)COc2ccc(C)nc2[N+](=O)[O-])c1C", "inhibition": "3.2%"}, {"compound": "COc1cccc(C=Nc2cc(C)cc(C)c2)c1O", "inhibition": "17.1%"}, {"compound": "Cc1nnc(C)c2c(C)n(-c3ccccc3N)c(C)c12", "inhibition": "56.3% (active)"}, {"compound": "S=C(c1ccc2c(c1)OCO2)N1CCCCCC1", "inhibition": "3.6%"}, {"compound": "Cc1ccc(O)c(N=Cc2cc(Cc3ccccc3)cc([N+](=O)[O-])c2O)c1", "inhibition": "63.3% (active)"}, {"compound": "Cc1ccc(S(=O)(=O)/N=C2/C=C(C3C(=O)CC(C)(C)CC3=O)C(=O)c3ccccc32)cc1", "inhibition": "-3.6%"}, {"compound": "Fc1ccccc1N1CCN(c2nnnn2-c2ccccc2)CC1", "inhibition": "-2.8%"}, {"compound": "O=S(=O)(Nc1ccc(N2CCCCC2)cc1)c1ccccc1", "inhibition": "0.6%"}, {"compound": "CCn1c(C)nc2cc(C(=O)N/N=C/c3ccccc3C)ccc21", "inhibition": "-6.4%"}, {"compound": "C/C(=C\\C(=S)Nc1ccccc1)Nc1ccc2ccccc2c1", "inhibition": "60% (active)"}, {"compound": "COc1ccccc1/C=N/Nc1nncc2ccccc12", "inhibition": "-1.9%"}, {"compound": "O=c1[nH]snc1N1CCOCC1", "inhibition": "-7.2%"}, {"compound": "O=C(CCNS(=O)(=O)c1cccs1)NC1CCN(Cc2ccccc2)CC1", "inhibition": "6.1%"}, {"compound": "COC(=O)c1ccccc1NC(=O)N[C@@H](C)C(=O)OC", "inhibition": "-13.4%"}, {"compound": "C=CCOc1c(Br)cc(CNc2ccc(NC(=O)C(C)C)c(OC)c2)cc1OC", "inhibition": "41.7%"}, {"compound": "Cc1ccccc1NC(=O)C1CCCN(S(=O)(=O)c2c(C)noc2C)C1", "note": "(stereo not given)", "inhibition": "-2.1%"}, {"compound": "COc1ccc(CC2(CO)CCN(Cc3cccc(OC)c3OC)CC2)cc1", "inhibition": "6.7%"}, {"compound": "Cc1ccccc1NC(=S)NCc1ccc(Cl)cc1", "inhibition": "9.2%"}, {"compound": "Cc1ccc(C)n1-c1ccc(N(C)C)cc1", "inhibition": "66.1% (active)"}, {"compound": "O=[N+]([O-])c1ccccc1/C=N/n1c(-c2cccnc2)n[nH]c1=S", "inhibition": "3.5%"}, {"compound": "Cc1cccc(NS(=O)(=O)c2ccc(Br)s2)n1", "inhibition": "-4.4%"}, {"compound": "CC(=O)c1c(C)nc(-c2ccccc2)nc1N", "inhibition": "-1.3%"}, {"compound": "Cn1c(=O)c2c(-c3ccc(C(C)(C)C)cc3)n(N3CCOCC3)cc2n(C)c1=O", "inhibition": "-3.7%"}, {"compound": "CCOC(=O)COc1ccc2ccccc2c1/C=C/[N+](=O)[O-]", "inhibition": "54.6% (active)"}, {"compound": "O=Cc1cc2ccccc2nc1SCCCF", "inhibition": "4.2%"}, {"compound": "Oc1c(C(c2ccccn2)N2CCC(Cc3ccccc3)CC2)cc(Cl)c2cccnc12", "note": "(stereo not given)", "inhibition": "58.9% (active)"}, {"compound": "O=S(=O)(Nc1nc2ccccc2nc1Cl)c1ccc(Cl)cc1", "inhibition": "-2.7%"}, {"compound": "CC1=C(C#N)C(=O)NC(=O)/C1=C/c1ccc(-c2ccc(S(N)(=O)=O)cc2)o1", "inhibition": "18.1%"}, {"compound": "COc1ccccc1NC(=O)c1ccc(-c2ccccc2[N+](=O)[O-])o1", "inhibition": "52.9% (active)"}, {"compound": "COc1ccc(N(C(=O)Cn2nnc3ccccc32)C(C(=O)NC(C)(C)C)c2ccc(OC)c(O)c2)cc1", "note": "(stereo not given)", "inhibition": "-4%"}, {"compound": "Cc1ccc(OCCn2cnc3ccccc3c2=O)c([N+](=O)[O-])c1", "inhibition": "0.1%"}, {"compound": "O=C1C2C3C=CC(CC3)C2C(=O)N1/N=C/c1c(O)ccc2ccccc12", "note": "(stereo not given)", "inhibition": "70.3% (active)"}, {"compound": "O=C(Cc1cccs1)Nc1ccc(S(=O)(=O)N2CCCC2)cc1", "inhibition": "39.8%"}, {"compound": "Cc1cccc(OCC(=O)N/N=C\\c2cn(C)c3ccccc23)c1", "inhibition": "-0.8%"}, {"compound": "CCOC(=O)c1c(NC(=O)c2c(C(=O)O)cccc2[N+](=O)[O-])sc(C)c1C", "inhibition": "8.7%"}, {"compound": "COc1ccc(Cn2cc(C(=O)c3ccccc3)c(=O)c3cc(OC)ccc32)cc1", "inhibition": "15.1%"}, {"compound": "COCCCn1c(=N)c(C(=O)NCC2CCCO2)cc2c(=O)n3cccc(C)c3nc21", "note": "(stereo not given)", "inhibition": "53.6% (active)"}, {"compound": "O=c1[nH]cnc2ccsc12", "inhibition": "-6%"}, {"compound": "CCN1CCN(C(=O)Nc2ccc(OC)cc2OC)CC1", "inhibition": "34.3%"}, {"compound": "COc1cc(SC)ccc1C(=O)Nc1ccc(Cl)cn1", "inhibition": "2.4%"}, {"compound": "O=[N+]([O-])c1cc(C(F)(F)F)ccc1NCCOc1ccccc1", "inhibition": "9%"}, {"compound": "Cc1cc(N2CCCCC2)ccc1[N+](=O)[O-]", "inhibition": "44.8%"}, {"compound": "COC(=O)c1ccc(NC(=S)NC2c3ccccc3CC2O)cc1", "note": "(stereo not given)", "inhibition": "15.2%"}, {"compound": "COC1(NS(=O)(=O)c2ccc(Br)cc2)C(C)=CC(=O)C=C1C", "inhibition": "55.3% (active)"}, {"compound": "CCOc1cc(/C=C2\\C(=O)N(Cc3ccc(C)cc3)C(C)=C2C(=O)OC)ccc1O", "inhibition": "53.3% (active)"}, {"compound": "O=C(CCl)Nc1cc(S(=O)(=O)N2CCCCCC2)ccc1Cl", "inhibition": "4.5%"}, {"compound": "COC1=C(Nc2ccc(C)cc2)C(=O)c2ccccc2C1=O", "inhibition": "-3.1%"}, {"compound": "O=C(CNCC1CCCO1)N1CCN(S(=O)(=O)c2ccc3ccccc3c2)CC1", "note": "(stereo not given)", "inhibition": "-1.2%"}, {"compound": "CN(C)C(=O)c1ccc2c(c1)n(C)c(=O)n2C", "inhibition": "-6.4%"}, {"compound": "CCOC(=O)C1=C(CSc2nc(-c3ccccc3)ccc2C#N)OC(N)=C(C#N)C1c1ccc(OC)cc1", "note": "(stereo not given)", "inhibition": "29.4%"}, {"compound": "CC(=O)Nc1c(S(=O)(=O)c2ccccc2)c2nc3ccccc3nc2n1Cc1ccccc1", "inhibition": "7.9%"}, {"compound": "O=C(NCc1ccc(N2CCCC2=O)cc1)c1cn(CCc2ccccc2)nn1", "inhibition": "3.8%"}, {"compound": "Cc1cc(C(=O)N/N=C/c2ccc3c(c2)OCO3)c(C)n1-c1ccc(F)cc1", "inhibition": "-30.4%"}, {"compound": "O=C(C1CCCCC1)N1CCN(S(=O)(=O)c2ccc(Br)cc2)CC1", "inhibition": "1.8%"}, {"compound": "COc1ccc(S(=O)(=O)CCC(=O)N2CCN(c3ccc(F)cc3)CC2)cc1", "inhibition": "-1.5%"}, {"compound": "Cc1cc(NC(c2cccnc2)c2ccc3cccnc3c2O)no1", "note": "(stereo not given)", "inhibition": "40.3%"}, {"compound": "O=C(Nc1ccccc1)C1=C[C@H](c2csc3ccccc23)C[C@H](OCCCCO)O1", "inhibition": "12.8%"}, {"compound": "Oc1ccc2ccccc2c1CN1CCN(c2ccccc2)CC1", "inhibition": "-35.5%"}, {"compound": "COc1cc(CN2CCN(c3ccc(C)cc3)CC2)cc([N+](=O)[O-])c1O", "inhibition": "10.7%"}, {"compound": "N#CC1=C2SCN(Cc3ccco3)CN2C(=O)CC1c1c(F)cccc1Cl", "note": "(stereo not given)", "inhibition": "-26.5%"}, {"compound": "O=C(O)C1Sc2[nH]c(=O)sc2C2c3ccc(O)cc3OC(=O)C12", "note": "(stereo not given)", "inhibition": "55.1% (active)"}, {"compound": "Fc1ccc(CNC(=S)Nc2ccc(OC(F)F)cc2)cc1", "inhibition": "5.2%"}, {"compound": "Cc1cc(C2=NNC(=NCCc3ccccc3)SC2)c(C)n1CC1CCCO1", "note": "(stereo not given)", "inhibition": "-32.7%"}, {"compound": "CCCNCC1C(Oc2ccc(Cl)cc2)C(=O)N1c1ccccc1C", "note": "(stereo not given)", "inhibition": "-6%"}, {"compound": "CC(=O)N(C)c1ccc(NC(=S)Nc2cccc3ccccc23)cc1", "inhibition": "55.1% (active)"}, {"compound": "Cc1cccc(N2CCN(C(=S)c3ccc(-c4ccccc4[N+](=O)[O-])o3)CC2)c1", "inhibition": "57.3% (active)"}, {"compound": "Cc1nc2ccc(NC(=S)N3CCN(c4ccccn4)CC3)cc2nc1C", "inhibition": "18.3%"}, {"compound": "Cc1cccc(C)c1OCC(=O)N/N=C/c1cc2c(cc1[N+](=O)[O-])OCO2", "inhibition": "-72.5%"}, {"compound": "CCCCn1c(N)c(S(=O)(=O)c2ccc(C)cc2)c2nc3ccccc3nc21", "inhibition": "20.2%"}]}]}
